Experimental data taken from ChEMBL document CHEMBL3433997, “St. Jude Leishmania screening dataset” (2016).

Key:
Type in all cases: functional
[1] = molecular target: Solute carrier family 2, facilitated glucose transporter member 1 (Homo sapiens) (UniProt P11166); test: ST_JUDE_LEISH: Cytotoxicity at 2uM final concentration against transgenic Leishmania Mexicana promastigotes LmGLUT1 that are glucose transport deficient and complemented with the human glucose transporter GLUT1. Activity is measured by DNA content using SYBR green in vitro
[2] = molecular target: Hexose transporter 1 (Plasmodium falciparum) (UniProt O97467); test: ST_JUDE_LEISH: Cytotoxicity at 2uM final concentration against transgenic Leishmania Mexicana promastigotes LmPfHT that are glucose transport deficient and complemented with the Plasmodium falciparum hexose transporter. Activity is measured by DNA content using SYBR green in vitro
[3] = molecular target: Glucose transporter (Leishmania mexicana) (UniProt O61059); test: ST_JUDE_LEISH: Cytotoxicity at 2uM final concentration against transgenic Leishmania Mexicana promastigotes LmGT2 that are glucose transport deficient and complemented with the L. Mexicana glucose transporter 2. Activity is measured by DNA content using SYBR green in vitro

Solute carrier family 2, facilitated glucose transporter member 1 (Homo sapiens), sequence (P11166 whole entry): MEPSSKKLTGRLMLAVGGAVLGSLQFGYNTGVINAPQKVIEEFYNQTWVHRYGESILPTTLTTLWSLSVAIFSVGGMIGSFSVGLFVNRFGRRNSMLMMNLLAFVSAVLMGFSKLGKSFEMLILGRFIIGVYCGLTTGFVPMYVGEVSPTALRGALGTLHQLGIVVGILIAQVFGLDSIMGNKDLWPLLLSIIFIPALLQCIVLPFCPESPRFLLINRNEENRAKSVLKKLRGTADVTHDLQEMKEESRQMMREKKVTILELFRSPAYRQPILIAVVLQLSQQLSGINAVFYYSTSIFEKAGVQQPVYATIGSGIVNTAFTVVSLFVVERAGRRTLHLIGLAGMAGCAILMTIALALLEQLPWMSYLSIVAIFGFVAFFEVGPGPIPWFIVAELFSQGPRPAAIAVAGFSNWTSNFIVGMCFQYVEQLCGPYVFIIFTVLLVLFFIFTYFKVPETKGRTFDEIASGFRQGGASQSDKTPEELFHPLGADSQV

SMILES: Cc1ccc(C2(CN3CCC(NC(=O)c4n[nH]cc4Cl)CC3)CCCCC2)cc1
- inhibition [1]: -1.34%
- inhibition [2]: 0.31%
- inhibition [3]: -0.37%

SMILES: O=C(NCCCc1ccccc1)c1csc(C2CCCN(C(=O)c3ccc(O)c(-c4ccccc4)c3)C2)n1 (stereo unspecified)
- inhibition [1]: 2.11%
- inhibition [2]: 0.46%
- inhibition [3]: -4.23%

SMILES: CN(CCCc1c[nH]c2ccccc12)CC1CCN(C(=O)/C=C/c2ccc(Cl)c(Cl)c2)CC1
- inhibition [1]: -3.42%
- inhibition [2]: -1.25%
- inhibition [3]: -1.38%

SMILES: O=C(CCc1ccccc1)NC(c1ccc(Cl)cc1)c1ccc2cccnc2c1O (stereo unspecified)
- inhibition [1]: -0.41%
- inhibition [2]: 1.91%
- inhibition [3]: 3.42%

SMILES: N#Cc1cccc(Nc2cc(C(F)(F)F)nc(Nc3ccccc3)n2)c1
- inhibition [1]: 15.4%
- inhibition [2]: 11.3%
- inhibition [3]: 6.45%

SMILES: Cc1[nH]c(C)c(-c2ccc(Oc3cccc(Cl)c3)cc2)c(=O)c1Cl
- inhibition [1]: 9.05%
- inhibition [2]: 7.78%
- inhibition [3]: 4.29%

SMILES: Cc1noc(C)c1-c1cccc(CNCc2ccc(-c3ccc(-c4nc5cc(C(F)(F)F)ccc5[nH]4)s3)cc2)c1
- inhibition [1]: 3.88%
- inhibition [2]: 3.12%
- inhibition [3]: 0.04%

SMILES: Brc1ccsc1-c1nc(NC2CCN(Cc3ccccc3)CC2)no1
- inhibition [1]: -0.23%
- inhibition [2]: 5.86%
- inhibition [3]: -0.38%

SMILES: CCn1c(-c2nonc2N)nc2c(-c3ccccc3)ncc(OCCCNCCCN3CCOCC3)c21
- inhibition [1]: 2.58%
- inhibition [2]: 1.32%
- inhibition [3]: 0.55%

SMILES: COc1ccc(C(=O)C2CC2CN(C)CC(O)c2cc(C)c(OC)cc2C)cc1 (stereo unspecified)
- inhibition [1]: 8.26%
- inhibition [2]: 7.67%
- inhibition [3]: 6.57%

SMILES: COc1ccc2nccc(N3CCCN(CCNS(=O)(=O)c4ccc5c(c4)NC(=O)CS5)CC3)c2n1
- inhibition [1]: 0.19%
- inhibition [2]: 1%
- inhibition [3]: -0.73%

SMILES: CCCN1CCN(c2cc(NCC)c3c4c(onc24)-c2ccccc2C3=O)CC1
- inhibition [1]: 7.98%
- inhibition [2]: 8.22%
- inhibition [3]: 6.9%
